# Compound activity: PubChem BioAssay, The Scripps Research Institute Molecular Screening Center
# SMARCA2 activ = SMARCA2 (BRM) function activators, primary screen, cell-based, luminescence, high throughput. MG213 cells, MMTV-luciferase reporter, dexamethasone, overnight. actives 1% (n = 370,000). activation, % at 9.1 µM; in the data active = activation above about 7.8%;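 note: 0% = vehicle wells and 100% = reference activator wells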
# DAX1 inh-1 = DAX1 (NR0B1) inhibitors on StAR promoter, primary screen, cell-based, luminescence, SF-1 (NR5A1), full-length DAX-1 | HEK293T StAR-luciferase reporter, SF-1/DAX-1 repression relief | actives 1.1% (n = 370,000) | AID 652010, 2013 | inhibition, % at 6.8 µM;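 active = inhibition above the mean over all tested compounds plus 3 SD, cut at about 3.6% in these data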;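 note: 0% = DAX-1 cells with DMSO and 100% = cells lacking DAX-1 with DMSO; higher inhibition means more luminescence from relief of DAX-1 repression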
# ssDAF-12 act = S. stercoralis DAF-12 nuclear receptor activators, primary screen, cell-based, luminescence, HEK293, GRIP1 co-expression, lit1-tk-luc. Nuclear hormone receptor DAF-12 (Strongyloides stercoralis). HEK293 ssDAF-12/GRIP1 lit1-tk-luc reporter; % of 3 µM dafachronic acid response. activation, % at 6.8 µM. actives 1% (n = 370,000). AID 652126, 2013;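 active = activation above the mean over all tested compounds plus 3 SD, cut at about 0.9% in these data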;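 note: 0% = DMSO-only wells and 100% = 3 µM delta7-dafachronic acid wells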
# hgDAF-12 ag = H. glycines DAF-12 receptor agonists, primary screen, cell-based, luminescence, HEK293, GAL4 fusion, UAS-luciferase; Nuclear hormone receptor DAF-12 (Heterodera glycines), GAL4 fusion; activation, % at 6.8 µM; actives 1.8% (n = 370,000); HEK293 GAL4-hgDAF12 UAS-luciferase reporter, agonist luminescence; normalized to butyrate control;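 active = activation above a cutoff set at the mean of all screened compounds plus 3 SD, cut at about 10% in these data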;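 note: 0% = DMSO wells and 100% = sodium butyrate wells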
# DAX1 inh-2 = DAX1 (NR0B1) inhibitors, primary screen, cell-based, HEK293, Gal4-DAX1, luciferase luminescence; inhibition, % at 6.75 µM; actives 0.99% (n = 340,000); HEK293 Gal4-DAX1 luciferase reporter;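 active = inhibition above the mean over all tested compounds plus 3 SD, cut at about 4.2% in these data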;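 note: 0% = DAX1-transfected cells with DMSO and 100% = empty-vector control cells with DMSO; inhibition shows as a rise in luminescence from relieved DAX1 repression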
# Target sequence (P51843 207-470 limits assumed): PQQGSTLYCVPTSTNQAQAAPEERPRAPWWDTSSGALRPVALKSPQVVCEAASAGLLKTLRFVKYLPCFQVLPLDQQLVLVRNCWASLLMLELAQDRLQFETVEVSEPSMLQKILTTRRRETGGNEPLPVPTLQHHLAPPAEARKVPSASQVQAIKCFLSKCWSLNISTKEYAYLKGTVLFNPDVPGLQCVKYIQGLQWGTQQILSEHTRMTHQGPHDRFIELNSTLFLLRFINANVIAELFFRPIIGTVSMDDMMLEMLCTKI
# hcDAF12 agonist = H. contortus DAF-12 nuclear receptor activators, primary screen, cell-based, luminescence, HEK293, lit1-tk-luc reporter; actives 1.4% (n = 370,000); activation, % at 6.8 µM; HEK293 hcDAF-12 lit1-tk-luc reporter; 0% DMSO, 100% Δ7-dafachronic acid;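 active = activation above the mean of all tested compounds plus 3 SD, cut at about 5.5% in these data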;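 note: 100% = response to 3 µM Δ7-dafachronic acid high control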
# Active calls of the source: *; . = no result shown. Most compounds without a hit are left out; they make up all but 4.8% or so of the library.
SMILES,SMARCA2 activ,DAX1 inh-1,ssDAF-12 act,hgDAF-12 ag,DAX1 inh-2,hcDAF12 agonist
Cc1ccn2cc(-c3cnoc3C)nc2c1,2,1,0,5,2,0
O=C(O)c1ccc(-n2c(-c3cc(-c4ccco4)[nH]n3)n[nH]c2=S)cc1,-2,0,-1,0,-1,-1
Cc1cc(C)cc(C(=O)NCCC(=O)N2CCC3(CC2)NCCc2[nH]cnc23)c1,-2,3.9*,-2,0,1,0
O=C1C2C3CCC(C3)C2C(=O)N1CNc1ccccc1 (stereo not given),1,0,-1,3,0,-2
CCc1ccc(C(=O)CN2C(=O)NC3(CCCCCC3)C2=O)cc1,7.9*,4.5*,-1,5,1,1
COc1c(C(=O)Nc2ccc(Br)cn2)ccc2ccccc12,4,0,-1,4,3,1
CN(C)S(=O)(=O)c1ccc2nc(NC(=O)c3cccnc3)sc2c1,4,1,0,11*,4.7*,3
COc1ccccc1OCC(=O)Nc1ccc(S(=O)(=O)Nc2cc(C)on2)cc1,-2,0,1.2*,-1,1,5
CN(Cc1ccccc1)C(=O)CC(=O)N(C)Cc1ccccc1,-2,0,-1,1,2,0
Cc1ccc(NC(=O)Cn2nc(C)c([N+](=O)[O-])c2C)cc1Cl,-4,1,-2,0,0,0
CN(C(=O)COC(=O)c1ccc2ccccc2n1)C1CCCCC1,-5,1,2.1*,0,1,1
S=c1[nH]nc(Nc2ccc(Cl)cc2)s1,3,1,-1,1,0,-1
COc1ccc(C(=O)Nc2ccc3c(c2)n(C)c(=O)n3C)cc1OC,-2,0,-1,1,2,-1
COC(=O)C1CCN(S(=O)(=O)c2c(C)n(C)c(=O)n(C)c2=O)CC1,1,1,-1,3,1,-1
COC(=O)c1cc2c(c3c4ccccc4n(S(=O)(=O)c4ccc(C)cc4)c13)C(=O)N(C)C2,7.9*,-1,1,-2,.,2
O=C(Nc1ccccc1Cl)c1cc[n+]([O-])cc1,-2,0,-1,0,0,0
COc1ccc(N2CCN(C(=O)Cc3nn(C)c(=O)c4ccccc34)CC2)cc1,-4,-1,-2,-4,0,-2
COCCCNC(=O)COc1ccc(Br)cc1Cl,3,1,-1,11*,1,-1
Cc1cc2ccccc2n1CCNC(=O)Cc1ccccc1,-1,0,-1,2,1,4
O=C(O)c1ccc(COc2ccc3ccccc3c2/C=C2/NC(=O)N(c3ccccc3)C2=O)cc1,2,1,1.0*,-2,-1,2
CCc1nc2ccc(C(=O)NCCOc3ccc(OC)cc3)cn2c1N(C)C(=O)COc1ccccc1,-1,-1,-1,0,.,-2
CCC(C(=O)NCCc1ccccc1)c1ccccc1 (stereo not given),3,0,-1,1,-2,3
COc1ccc(CN2CCNC(=O)C2CC(=O)N(Cc2nccn2C)C(C)C)c(OC)c1 (stereo not given),-4,-1,-1,0,4.4*,-1
CC(=O)Nc1sc2c(c1-c1nc(-c3ccccc3)cs1)CCN(C(C)C)C2,.,.,0,6,.,6.3*
Cc1ccc(C(=O)NC(=S)NCC2CCCO2)cc1Br (stereo not given),0,1,0,10,2,5.7*
SMILES,SMARCA2 activ,DAX1 inh-1,ssDAF-12 act,hgDAF-12 ag,DAX1 inh-2,hcDAF12 agonist
CC(=O)NCCC(=O)Nc1nc2c(ccc3ccccc32)s1,7,0,-1,1,1,1
CSc1snc(SCC(N)=O)c1C#N,-1,0,-1,12*,0,-1
N/C(=N\OC(=O)C1CCCCC1)c1cccc(Br)c1,.,.,.,.,0,.
CCN1C(=O)CC(c2ccc(OC(C)C)cc2)C1=O (stereo not given),1,0,-1,0,4.5*,0
CCOC(=O)c1ccc(-c2ccc3c(c2)CCC3)nc1C,7.9*,2,0,10,2,5.6*
Cc1ccc(OCCCCCN2CCOCC2)c(Cl)c1,-1,0,0,3,4.9*,0
COC(=O)CSc1nnc(CNC(=O)c2ccc(S(=O)(=O)N(C)C)cc2)n1C,2,0,-1,0,-1,0
CCOc1ccc(C2CC(c3cccc(OC)c3)Nc3nc(N)nn32)cc1 (stereo not given),-1,2,-1,0,4.7*,-1
CCOc1ccc(C(=O)Nc2c(C(=O)N3CCC(N4CCCCC4)CC3)oc3ccccc23)cc1,2,4.0*,-2,0,1,-1
O=c1[nH]ncn1-c1ccc(Br)cc1,-5,0,-1,-2,5.2*,-1
O=C1CCC(C(=O)OCC(=O)c2c[nH]c3ccccc23)=NN1,3,0,1,-1,-1,5.6*
O=C(CN1C(=O)CCC1=O)Nc1nc(-c2ccc3ccccc3c2)cs1,6,1,-1,7,0,0
COc1ccc(NC(=O)c2ccc(N(C)S(C)(=O)=O)cc2)cc1OC,-2,0,-1,2,1,-1
Cc1sc2ncnc(N/N=C/c3cccc(O)c3)c2c1C,1,2,0,8,3,5.6*
COc1cccc(C(=O)Nc2cccc(-c3ccc(N4CCOCC4)nn3)c2)c1,7,4.0*,-1,5,1,0
O=C(COc1ccc(Br)cc1)NCCO,-4,1,-1,2,-1,-3
O=C(COC(=O)c1cccc(-n2cnnn2)c1)Nc1c(Cl)cccc1C(F)(F)F,-3,3.9*,-1,-2,0,-1
